From PubChem BioAssay AID1240 (Sanford-Burnham Center for Chemical Genomics, 2008)
In all, about 50,000 compounds went through this assay and about 800 (1.6%) showed an effect of 50% or more. The full list was thinned out, with strong results kept by preference.

Target: Bcl-2-like protein 10 (Homo sapiens) (UniProt Q9HD36)
Assay: TR3 peptide-Bcl-B binding displacers, biochemical primary FP assay, phenotype converters (AID 1240);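 also: 0% = Bcl-B with tracer peptide and DMSO and 100% = tracer peptide lacking Bcl-B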
Conditions: GST-Bcl-B / FITC-TR3 peptide fluorescence polarization; stronger effect = higher value; compound at 3.75 mg/L

Chain of Bcl-2-like protein 10 (Homo sapiens) (Q9HD36 whole entry, looked up): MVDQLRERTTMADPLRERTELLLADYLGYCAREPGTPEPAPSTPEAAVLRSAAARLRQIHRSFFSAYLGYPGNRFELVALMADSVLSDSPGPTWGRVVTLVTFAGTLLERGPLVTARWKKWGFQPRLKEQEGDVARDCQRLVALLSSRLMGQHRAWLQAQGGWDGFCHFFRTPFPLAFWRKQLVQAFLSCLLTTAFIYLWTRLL

SMILES	displacement
C=CCOc1ccc(Cl)cc1/C=C1/SC(=S)NC1=O	-2.6%
C=CCN1C(=O)/C(=C\c2ccc(OCc3ccccc3)c(OCC)c2)SC1=S	49.5%
O=C(N/N=C/c1cccs1)c1sc2cc(Cl)ccc2c1Cl	7.2%
CCOC(=O)CONC(=NCc1ccccc1)c1nonc1N	3.6%
COc1ccc(/C=c2\sc3n(c2=O)C(c2ccc(OC)cc2)C(C(=O)OC(C)C)=C(C)N=3)cc1 (stereo unspecified)	10%
O=C1NC(=O)C(=Cc2ccc(-c3cccc(Br)c3)o2)C(=O)N1	81.1%
CCOc1ccccc1/C=C1\C(=O)NC(=O)N(c2ccc(Br)c(C)c2)C1=O	-7.9%
Cc1ccc(-c2nc3ncccc3o2)cc1NC(=O)/C=C/c1ccco1	116%
CC1=NN(C(=O)c2ccc([N+](=O)[O-])cc2)C(O)(C(F)(F)F)C1 (stereo unspecified)	6.8%
O=c1c(-c2cccs2)[n+]([O-])c2ccccc2n1O	69.4%
O=[N+]([O-])c1ccccc1C=Nc1cc2c(cc1Br)OCCO2	-4.8%
N#C/C(=N/Nc1cccc(C(F)(F)F)c1)c1nc(-c2ccccc2)cs1	-4.4%
CC1=Nc2ccccc2/C1=C\c1sc(=S)n(-c2cccc(F)c2)c1O	-1.7%
CCCCOc1ccc(NC(=O)CSc2nnc(N)s2)cc1	-16.9%
Cc1ccc(NS(=O)(=O)c2ccc([N+](=O)[O-])cc2)cc1	15.1%
O=C/C(=C\Nc1ccc(S(=O)(=O)CCO)cc1)c1nc2ccccc2o1	9.7%
COc1ccccc1C(=O)Nc1ccc2oc(-c3cccc(C)c3)nc2c1	1.6%
O=c1/c(=C/c2ccc(-c3ccc(Cl)cc3)o2)sc2nc3ccccc3n12	10.9%
Cn1c(/C=C/c2c[nH]c3ccccc23)nc2ccccc2c1=O	108%
CC(=O)/C=C/c1oc2ccc([N+](=O)[O-])cc2c1-c1ccc(C)o1	80.9%
C=CCn1c(O)c(C2=c3cc(Cl)ccc3=NC2=O)sc1=S	-14.2%
O=C(Nc1cccc([N+](=O)[O-])c1)c1ccc(-c2ccc(Cl)cc2)o1	9%

SMILES	displacement
COc1cc(OC)cc(C(=O)O/N=C(\c2ccncc2)c2ccc([N+](=O)[O-])cc2)c1	10.5%
Cc1ccc2c(c1)NC(c1ccc(C)o1)C1=C(CC(C)(C)CC1=O)N2 (stereo unspecified)	88.5%
COc1cc(/C=C2/SC(=S)N(C)C2=O)ccc1OCCOc1ccc(Br)cc1	2.3%
COc1ccccc1/C=C1\C=C(c2ccc(Cl)cc2)OC1=O	9.6%
CC(=O)Nc1ccc(S(=O)(=O)/N=C2\C=CC(=O)c3ccccc32)cc1	22.2%
CCOC(=O)c1c(NC(=S)NC(=O)/C=C/c2ccco2)sc(C)c1C	23.9%
Cc1cc(C=C2C(=O)c3ccccc3C2=O)c(C)n1-c1ccc(Cl)cc1	100%
Cc1ccccc1NC(=O)c1c(N)sc2c1CCCC2	12.7%
COc1cccc2c1NC(c1ccc(Cl)cc1)C1CC=CC21 (stereo unspecified)	9.1%
COc1cc(/C=C2\SC(NC(C)=O)=NC2=O)cc(Br)c1OC	11.8%
Cc1cc(C(=O)Nc2cccc(C)c2C)ccc1[N+](=O)[O-]	15.9%
Cc1cc(C)nc(NS(=O)(=O)c2ccc(N/C=C\C(=O)c3ccc4ccccc4c3)cc2)n1	14.7%
Cc1cc(/C=C2/SC(=S)NC2=O)c(C)n1-c1ccccc1	-39.7%
CC(=NCCc1ccccc1)c1c(C(F)(F)F)[nH]n(-c2nc3ccccc3s2)c1=O	-8.3%
Cc1ccccc1-c1nc2ccccc2c(=O)n1/N=C/c1ccc([N+](=O)[O-])cc1	12.8%
O=C(N/N=C/c1cccnc1)c1cc(-c2ccc3ccccc3c2)n[nH]1	-3.8%
O=C(Nc1ccccc1[N+](=O)[O-])c1ccc2ccccc2n1	89.3%
O=C(Nc1ccc2nc(SCCOc3ccccc3)sc2c1)c1ccccc1Cl	-3.4%
CCNC(=O)C(=O)Nc1ccc(OCC)cc1	7.5%
Cc1ccccc1N1C(=O)c2ccc(C(=O)O)cc2C1=O	-3.3%
CCN1C(=O)/C(=C\c2cccc(OCc3cccc4ccccc34)c2)SC1=S	4.6%
CCOc1ccc(C(=O)Nc2cccc3nsnc23)cc1Cl	30.9%

SMILES	displacement
Cc1ccc(N=Cc2c(O)n(-c3ccccc3)c(=O)[nH]c2=O)cc1	-5.6%
O=[N+]([O-])c1c(NC2CC2)ncnc1NC1CC1	10.9%
Cc1ccc(N(CC(=O)NC(C)c2ccccc2)S(C)(=O)=O)cc1Cl (stereo unspecified)	-1.3%
C=CCNC(=O)C1CC(=O)N(c2ccc(C)cc2)C1 (stereo unspecified)	-7.4%
CC(=O)c1cc(F)c(N2CCN(C(=O)c3ccccc3Br)CC2)cc1C	-5.4%
O=C(c1ccc(F)cc1)N1CCN(c2cccc(Cl)c2)CC1	2.4%
COc1ccc(C(=O)/C=C\Nc2ccc(Cl)cn2)cc1	-23.9%
COc1ccc(/C=C/C(=O)NCc2ccc(C)cc2)cc1OC	9.4%
Cc1cccc(-n2c(C)cc(/C=C3/NC(=S)NC3=O)c2C)c1	-38.6%
CC(=O)c1cccc(NC(=O)c2ccc(-c3ccc(Cl)cc3Cl)o2)c1	-4.6%
Cc1ccc2c(c1)C1C=CCC1C(c1ccc([N+](=O)[O-])cc1)N2 (stereo unspecified)	12.2%
Cc1ccc([N+](=O)[O-])cc1NC(=O)CCCOc1ccccc1	8.1%
Cc1cc(NC(=O)CCN2C(=O)/C(=C\c3cccs3)SC2=S)no1	90.4%
Cc1cc(C)c(S(=O)(=O)NCC2CCCO2)c(C)c1 (stereo unspecified)	-8%
O=C1c2ccccc2C(=O)C1(Nc1ccc(F)cc1)c1ccccc1	17.4%
COc1cc(/C=C2/SC(=S)N(C)C2=O)ccc1OCc1ccc(Br)cc1	88.9%
CCC(C)NC(=O)C(=O)NCCc1ccccc1 (stereo unspecified)	5.5%
Cn1c(CNc2ccc(O)cc2)nc2ccccc21	76.7%
COC(=O)c1cc(NC(=O)COc2ccccc2[N+](=O)[O-])cc(C(=O)OC)c1	13%
CCOC(=O)C1=C(O)/C(=C/c2ccc(N(C)C)cc2)SC1=Nc1ccc(F)cc1	142%
N=C1S/C(=C\c2ccc3c(c2)OCO3)C(=O)N1c1ccc(F)cc1	2.6%
CCCCOc1ccc(/C=C2\SC(=S)N(CCC(=O)OC)C2=O)cc1OC	54.1%
